In PubChem BioAssay (EPA / NIEHS):
Activity calls are given as the source filed them. Rule for the calls: active = hit-call score of the fitted dose curve at least 0.9, where 1 is the maximum; inactive = score below 0.9.

What follows are compounds tested against Paired box protein Pax-6 (Homo sapiens) (UniProt P26367) (assay: ATG_Pax6_CIS: Attagene CIS-FACTORIAL HepG2 Assay for human Paired Box 6 (PAX6) (AID 2282956)). Conditions: HepG2 CIS-FACTORIAL PAX6 reporter transcription, RNA readout; actives raise or lower the signal.
Sequence of Paired box protein Pax-6 (Homo sapiens) (P26367 whole entry, looked up): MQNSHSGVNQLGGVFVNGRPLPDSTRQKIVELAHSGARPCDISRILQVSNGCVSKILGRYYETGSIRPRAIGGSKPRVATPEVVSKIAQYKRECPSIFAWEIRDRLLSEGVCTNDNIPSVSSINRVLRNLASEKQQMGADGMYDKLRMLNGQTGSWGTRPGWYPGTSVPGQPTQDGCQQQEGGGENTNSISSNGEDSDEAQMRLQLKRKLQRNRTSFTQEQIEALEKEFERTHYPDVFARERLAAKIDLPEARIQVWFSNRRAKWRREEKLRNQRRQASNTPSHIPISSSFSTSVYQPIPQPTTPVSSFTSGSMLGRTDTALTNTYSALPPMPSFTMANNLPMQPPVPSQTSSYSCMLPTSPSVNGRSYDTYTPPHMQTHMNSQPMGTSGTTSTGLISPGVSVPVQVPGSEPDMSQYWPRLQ
Description: ATG_CIS is a cell-based, multiplexed-readout assay that uses HepG2, a human liver cell line, with measurements taken at 24 hours after chemical dosing in a 24-well plate.ATG_Pax6_CIS is one of 52 assay component(s) measured or calculated from the ATG_CIS assay. It is designed to make measurements of mRNA induction, a form of inducible reporter, as detected with fluorescence intensity signals by Reverse transcription polymerase chain reaction (RT-PCR) and Capillary electrophoresis technology.Data from the assay component ATG_Pax6_CIS was analyzed into 1 assay endpoint. This assay endpoint, ATG_Pax6_CIS, was analyzed with bidirectional fitting relative to DMSO as the negative control and baseline of activity. Using a type of inducible reporter, measures of mRNA for gain or loss-of-signal activity can be used to understand the reporter gene at the transcription factor-level as they relate to the gene PAX6. Furthermore, this assay endpoint can be referred to as a primary readout, because this assay has produced multiple assay endpoints where this one serves a reporter gene function. To generalize the intended target to other relatable targets, this assay endpoint is annotated to the dna binding intended target family, where the subfamily is paired box protein.
Human liver HepG2 cells are transiently transfected with multiple reporter transcription units (MRTUs) in 6-well plates using FuGene 6 reagent (Roche; 3 ml FuGene/1 mg DNA). The MRTU constructs are regulated by a cis-regulating element (promoter). […] A major difference between the CIS and TRANS system is that in CIS activities of endogenous TFs are measured, whereas the TRANS assay evaluates changes in activities of exogenous, chimeric NR-Gal4 proteins. […] At the end of 24 hour incubation, total RNA was isolated using TriZol reagent (Invitrogen). The isolated RNA is then reverse-transcribed using oligo(dT) primer and Mo-MLV reverse transcriptase (Invitrogen) with DNAse I (Ambion) treatment for 30 min. The one-tenth of the produced cDNA was amplified by PCR using Taq DNA polymerase (Invitrogen) and two reporter sequence-specific primers. The PCR products were fluorescently labeled by primer extension with 6-arboxyfluorescein (6-FAM) 5'-labeled reporter sequence-specific primer (2 min at 95 C, 20 s at 68 C and 10 min at 72 C) and these products were digested with 5U of HpaI (New England Biolabs) for 2h at 37 C. The fragments were purified using Qiaquick PCR columns (Qiagen), analyzed on an ABI 3130xL genetic analyzer (Applied Biosystems) with peak positions identified by using a set of X-rhodamine (ROX)-labeled MapMarker1000 molecular weight standards (BioVentures). The raw capillary electrophoresis data was processed using Attagraph software (Attagene).

| Structure (SMILES) | outcome | AC50 |
| --- | --- | --- |
| O=C(O)c1cccc(C(F)(F)F)c1 | inactive | – |
| O=C(O)C[C@H](O)C[C@H](O)/C=C/c1c(C2CC2)nc2ccccc2c1-c1ccc(F)cc1 | inactive | – |
| CC(C)C(C)(C)C(C)(C)C(C)(C)S | inactive | – |
| O=c1[nH]c(=O)n([C@H]2CCCO2)cc1F | inactive | – |
| NCCNCCN | inactive | – |
| C=CC(=O)OCC(O)COc1ccccc1 (stereo not given) | – | 41.2 µM (active) |
| CCCCNC(=O)NS(=O)(=O)c1ccc(C)cc1 | inactive | – |
| CC(C)(CO)[N+](=O)[O-] | inactive | – |
| CCCCCCCCCCCCSC | inactive | – |
| CC1(C)CCC(C)(C)c2cc(C(=O)Nc3ccc(C(=O)O)cc3)ccc21 | – | 85 µM (active) |
| O=C1O[C@@H]2[C@@H](O)[C@H](O)O[C@@H]2[C@H]1O | inactive | – |
| c1ccc2[nH]ccc2c1 | inactive | – |
| O=C1CCc2ccccc2O1 | inactive | – |
| CC(=O)O[C@H](CC(=O)[O-])C[N+](C)(C)C | inactive | – |
| OCc1cccnc1 | inactive | – |
| CCCCCCCCCCCCN(CCCCCCCCCCCC)CCCCCCCCCCCC | inactive | – |
| O=c1[nH]nnc2ccccc12 | inactive | – |
| COC(C)CCO (stereo not given) | inactive | – |
| O=C(O)c1cn(C2CC2)c2cc(N3CCNCC3)c(F)cc2c1=O | inactive | – |
| Cc1ccc(Nc2ccc(O)c3c2C(=O)c2ccccc2C3=O)cc1 | inactive | – |

| Structure (SMILES) | outcome | AC50 |
| --- | --- | --- |
| CCCCOCCOCCOCCOCCO | inactive | – |
| OC1C(O)C(O)C(O)C(O)C1O (stereo not given) | inactive | – |
| COc1ccc(Cl)cc1C | inactive | – |
| CC[C@]12CCCN3CCc4c(n(c5ccccc45)[C@@](O)(C(=O)OC)C1)[C@@H]32 | inactive | – |
| CC(C)=CCCC(C)=CCCC(C)=CCO | inactive | – |
| CCCCCOC(=O)CCC | inactive | – |
| CCCCN | inactive | – |
| Clc1ccc(Cl)c(Cl)c1Cl | inactive | – |
| CCCC(=O)OCCC(C)CCC=C(C)C (stereo not given) | inactive | – |
| COC(=O)C1=C(C)NC(C)=C(C(=O)OCCN(C)Cc2ccccc2)C1c1cccc([N+](=O)[O-])c1 (stereo not given) | – | 20.5 µM (active) |
| C[Si](O[Si](C)(C)C)O[Si](C)(C)C | inactive | – |
| CC(CCO)CCCC(C)(C)O (stereo not given) | inactive | – |
| CC(C)(C)c1cc(CCC(=O)NN)cc(C(C)(C)C)c1O | inactive | – |
| CC(C)(COC(=O)c1ccccc1)COC(=O)c1ccccc1 | inactive | – |
| COc1ccnc(CS(=O)c2nc3cc(OC(F)F)ccc3[nH]2)c1OC (stereo not given) | inactive | – |
| O=C(O)c1ccc([N+](=O)[O-])cc1 | inactive | – |
| Clc1nc(C(Cl)(Cl)Cl)c(Cl)c(Cl)c1Cl | inactive | – |
| NNc1nc(-c2ccc(N)cc2)cs1 | inactive | – |
| O=C(OCc1ccccc1)C(=O)OCc1ccccc1 | inactive | – |
| C=CC(=O)NCOCC(C)C | inactive | – |
